Screening data (PubChem)
Sampled rows, rich in hits. Any-hit rate of the full collection: about 2.3%.
HepG2 tox: qHTS for Inhibitors of TGF-b: Cytotox Counterscreen | 0.76% of 410,000 active | Potency, µM (series often up to 46.1 µM), for inactives: at the top dose activity change, negative = cytotoxicity, actives largely listed as cytotoxic | HepG2 CAGA-GFP viability, ATP luminescence, 18 h
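CellTiter-Glo luminescence gave cytotoxicity after 18 hours at 37 degrees C. The cells were HepG2 CAGA-GFP in 1% FBS DMEM, stimulated with 500 pg/mL TGF-beta after compound addition. %Activity was normalised to no-cell wells (complete cell-killing) and DMSO (no toxicity), and curves were fitted and classified.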
TGFb inhibitor: qHTS for Inhibitors of TGF-b. HepG2 CAGA-GFP TGF-b/SMAD3 reporter, GFP fluorescence, 18 h; TGF-beta stimulated, 500 pg/mL final. Potency, µM (series often up to 46.1 µM), inactives show at the top dose activity, negative = inhibition, actives largely listed as inhibitors. 1.2% of 410,000 active. AID 588855, 2011; also: % is scaled to controls: 0 for no effect and ±100 for the full control effect; nearly all actives have a fitted effect of over 65% in size
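Inhibition was scored as loss of TGF-beta-induced (500 pg/mL final, 18 hours, 37 degrees C) GFP in HEPG2 cells carrying a CAGA-GFP reporter, in DMEM with 1% FBS. Well GFP was summed per cell; Activity was normalised to unstimulated and stimulated DMSO wells, then concentration-response fitting.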
ATXN2 expr inh: Primary qHTS for Inhibitors of ATXN expression; Potency, µM (highest dose often 57 µM), for inactives: at the top dose activity change, negative = inhibition, hits mostly inhibitors; HEK-293 ATXN2-luciferase reporter, luminescence, 24 h; 0.72% of 360,000 active; also: % is scaled to controls: 0 for no effect and ±100 for the full control effect; nearly all actives have a fitted effect of over 55% in size
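qHTS (up to 57 uM final) was run with 24 h compound exposure of reporter cells at 37 °C. Each well was multiplexed: SteadyGlo luminescence measured ATXN2-luciferase expression after a fluorogenic Gly-Phe-AFC viability readout (25 uM final).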
S2 tox: Viability Counterscreen for Primary qHTS for Inhibitors of ATXN expression. 0.49% of 400,000 active. Potency, µM (series often up to 56.7 µM), most hits filed as cytotoxic. S2 cells (HEK-293 line with an ATXN2-luciferase reporter) viability, CellTiter-Fluor protease fluorescence, 24 h; also: nearly all actives have a fitted effect of over 40% in size
The depositor's hits bear a star; i = inactive; u = inconclusive; x = not tested or not shown; [ ] = dose if it differs, or a comment. Calls follow the shape of the dose curve; as a rule, active = well fitted curve in the direction sought with a large enough effect; inconclusive = small, poorly fitted or top-dose-only effect, or another doubt; inactive = no such curve, though single readings can be large; an effect the other way counts as inactive or inconclusive. Potency is read from the fitted curve at half-maximal effect.

SMILES	HepG2 tox	TGFb inhibitor	ATXN2 expr inh	S2 tox
Cc1cnc2ccc(I)cc2c1/C=C/c1ccc(N(C)C)cc1	-26.1%	-1.6%	x	x
COC(=O)C1C(C(=O)OC)C1(c1ccccc1)c1ccccc1 (centres undefined)	-1.9%	12.6%	-9.5%	i
CN1CCN(c2ccc(S(=O)(=O)N3CCCCC3)cc2NC(=O)c2ccc3ccccc3c2)CC1	-53.9%	35.5µM*	-3.4%	i
C[C@@H](c1ccccc1)N1C[C@@H](COCc2ccccc2)Oc2cc(N3CC[C@@H](N(C)C)C3)ccc2S1(=O)=O	x	x	28.2µM*	20µM*
C=CCOc1cccc(C(=O)/C=C2/C(=O)Nc3ccccc32)c1	10µM*	11.2µM*	u	u
C[C@@H](C[C@@H](O)[C@H](O)C(C)(C)O)[C@@H]1CC[C@]2(C)C3=CC[C@H]4C(C)(C)C(=O)CC[C@]4(C)[C@H]3CC[C@@]12C	11.2µM*	11.2µM*	u	x
COc1ccc(NC(=O)N2CCN(c3nc(-c4cccc(OC)c4)cs3)CC2)cc1	-25.9%	-8.3%	22.4µM*	u
CCn1c(=S)sc2c(=O)n(CC(=O)Nc3ccccc3)c(C)nc21	-13.1%	-17.5%	-18.8%	i
CCCCCC(=O)N1C[C@@H](n2cc(-c3ccc(F)cc3)nn2)[C@H](O)C[C@@H]1c1ccc(OC)cc1	-10.0%	-0.7%	0.0%	u
Cc1ccccc1NC(=O)CSc1nc(-c2ccccc2)cn1-c1ccccc1F	-0.7%	11.2µM*	u	u
O=C(Nc1ccc(/C=C/c2ccc(NC(=O)c3cc(S(=O)(=O)O)c4cccnc4c3O)cc2S(=O)(=O)O)c(S(=O)(=O)O)c1)c1cc(S(=O)(=O)O)c2cccnc2c1O	x	x	x	i
CC(C)(C)OC(=O)NCCCCCNC(=O)c1[nH]cnc1C(=O)Nc1ccc(Cl)cc1	17.8µM*	u	u	u
CCCCc1c(Cc2cccc(F)c2)ncn1CCc1ccccc1OC	x	x	14.1µM*	17.8µM*
OCCN1CCN(Cc2cc(Cl)c3cccnc3c2O)CC1	-26.2%	u	22.4µM*	i
COc1ccc(C(=O)Nc2nc(-c3nnn(-c4ccc(F)cc4F)c3C)ns2)cc1	-36.2%	u	11.2µM*	u
CCCCCCCC(=O)[O-].CCCCCCCC(=O)[O-].[Zn+2]	x	x	-2.0%	i
COC(=O)C=C1CCC2C3CCC4=CC(=O)C(Br)CC4(C)C3C(=O)CC12C (centres undefined)	-30.2%	10.4%	31.6µM*	x
COc1ccc2sc(N(CCCN(C)C)C(=O)c3ccc(S(=O)(=O)N4CCCC4)cc3)nc2c1	-11.1%	18.7%	-7.9%	i
O=C(/C=C/c1cc(Br)ccc1O)c1ccco1	11.2µM*	u	u	x
Cc1cnc(C(=O)N2CCN(S(=O)(=O)c3cc(C(F)(F)F)cc(C(F)(F)F)c3)CC2)cn1	-14.1%	u	x	i
COc1ccc(OCC(O)COc2ccc(OC)cc2)cc1	-5.6%	10.7%	8.8%	i
CCC(=O)OCC(=O)[C@@]1(OC(=O)CC)[C@H](C)C[C@H]2[C@@H]3CCC4=CC(=O)C=C[C@]4(C)[C@@]3(F)[C@@H](O)C[C@@]21C	x	x	x	i
CC1(C)CC(N2CCN(Cc3ccccc3)CC2)=CC(=[N+]2CCCCC2)C1	-40.5%	u	u	i
CCc1ccc(-n2c(SCc3ccccc3C)nc3[nH]ncc3c2=O)cc1	22.4µM*	x	x	x
CC1(C)CC(O)CC(C)(C)N1[O]	x	x	16.5%	x
SMILES	HepG2 tox	TGFb inhibitor	ATXN2 expr inh	S2 tox
CC(=O)Oc1ccc2c(c1)CC[C@@H]1[C@@H]2CC[C@]2(C)[C@@H](O)CC[C@@H]12	x	x	-8.5%	u
O=C1NC[C@@H](Cc2cccc3ccccc23)N(CCc2cc(C(F)(F)F)cc(C(F)(F)F)c2)C1=O	-118.6%	12.6µM*	u	x
Cc1ccc(NC(=O)COC(=O)c2ccccc2OCC(=O)N(C)C)cc1	3.2%	-2.5%	x	x
C=CC(=O)Nc1ccc(N(C)c2ccnc(Nc3ccc(N4CCN(C)CC4)cc3)n2)cc1	-2.9%	u	-37.3%	14.1µM*
C=CCC[C@H](Cc1ccc(F)cc1)C(=O)OC[C@H](Cc1c[nH]c2ccccc12)NC(=O)[C@H](CC=C)CC(=O)NCCO	-21.0%	u	u	u
COC(=O)c1c(C)[nH]c(C(=O)CSc2ncnc3sc(-c4ccccc4)cc23)c1C	3.98µM*	-12.8%	-18.1%	i
COCCNc1nc(NCc2cccc(OC)c2)c2sc(-c3ccccc3)cc2n1	11.2µM*	u	-24.1%	u
